# In PubChem BioAssay AID1851 (National Center for Advancing Translational Sciences (NCATS), 2009):
# In all, about 16,000 compounds went through this assay and about 2,600 (16%) were called active. Inconclusive results (about 20%) are left out. The call rests on the fitted dose curve; in most records, active means well fitted curve in the direction sought with a large enough effect; inconclusive means small, poorly fitted or top-dose-only effect, or effect the other way; inactive means no such curve, though single readings can be large or run the other way. The list is a sample of the results.
# Target: Cytochrome P450 2D6 (Homo sapiens) (UniProt P10635)
# Experiment: Cytochrome panel assay with activity outcomes
# Conditions: recombinant CYP, pro-luciferin dealkylation, luminescence, p450-cyp2d6; series mostly up to 57.1 µM
# On the % scale 0 is the no-effect control and ±100 the full control effect.
# Chain of Cytochrome P450 2D6 (Homo sapiens) (P10635 whole entry, looked up): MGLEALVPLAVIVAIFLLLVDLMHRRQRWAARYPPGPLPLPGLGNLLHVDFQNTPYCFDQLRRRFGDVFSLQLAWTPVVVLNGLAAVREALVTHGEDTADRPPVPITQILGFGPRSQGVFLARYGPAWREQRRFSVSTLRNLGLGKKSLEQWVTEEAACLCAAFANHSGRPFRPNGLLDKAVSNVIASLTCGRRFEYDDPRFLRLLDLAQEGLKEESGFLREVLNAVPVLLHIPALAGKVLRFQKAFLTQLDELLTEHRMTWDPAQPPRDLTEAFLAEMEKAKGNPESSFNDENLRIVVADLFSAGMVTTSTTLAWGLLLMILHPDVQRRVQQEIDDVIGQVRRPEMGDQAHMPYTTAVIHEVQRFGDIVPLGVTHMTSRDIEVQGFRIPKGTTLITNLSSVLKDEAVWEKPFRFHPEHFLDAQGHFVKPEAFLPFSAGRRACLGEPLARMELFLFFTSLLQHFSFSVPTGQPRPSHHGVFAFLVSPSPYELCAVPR
Structure (SMILES),AC50,"activity, negative = inhibition"
CCC(=O)n1nc(-c2ccc(OC)cc2)nc1N,inactive,–
Nc1ccc(S(=O)(=O)Nc2ccccn2)cc1,–,3.38% [at 25.6 µM] (inactive)
C[C@H](N[C@@H](C)COc1ccccc1)[C@H](O)c1ccc(O)cc1,0.316 µM (active),–
Cc1ccc(NC(=O)c2nnn(-c3cc(C)cc(C)c3)c2N)cc1,inactive,–
Cc1ccc(NC(=S)N2CCN(C3CCCCC3)CC2)cc1,14.1 µM (active),–
COc1ccc(NC(=O)COC(=O)c2c3c(nc4ccccc24)CCCC3)cc1,inactive,–
Cc1noc(C)c1-c1nc(NC2CCNCC2)c2ccccc2n1,inactive,–
CC1(C)[C@@H]2CC[C@]1(C)[C@@H](OC(=O)CSC#N)C2,–,-15% [at 11.4 µM] (inactive)
COc1cccc(C(=O)n2c(SC)nc3cc4c(cc32)OCCO4)c1,inactive,–
CCOC(=O)c1c(NC(=O)CCCN2CCOCC2)sc2c1CC(C)(C)OC2,inactive,–
O=C(O)CC(O)C(=O)O (centres undefined),inactive,–
Cc1ccc(CNC(=O)C2CC(c3ccccc3[N+](=O)[O-])=NO2)cc1 (centres undefined),inactive,–
COC(=O)c1[nH]c2ccc(Br)cc2c1NC(=O)CN1CCCc2ccccc21,inactive,–
N#Cc1c(-c2ccc(Cl)cc2)nc2n(c1=O)CCCS2,inactive,–
CCC(=O)Nc1ccccc1C(=O)OCC(=O)c1ccccc1,inactive,–
COc1cc(CNCc2ccccn2)ccc1OCc1ccc(Cl)cc1Cl,12.6 µM (active),–
COc1ccc(NC(=O)N2CCC3(CC2)CCN(C(=O)c2cccc(F)c2)CC3)cc1,inactive,–
CO[C@@H]1COC(=O)C/C=C\[C@@H](C)[C@H](OC)COC(=O)[C@H](COCc2ccccc2)NC(=O)C/C=C\[C@H]1C,–,-2.59% [at 11.4 µM] (inactive)
Oc1cc2c(cc1O)[C@H](c1ccccc1)CNCC2,inactive,–
CCN(CC)C(=O)C1CCN(S(=O)(=O)c2ccc3oc4ccccc4c3c2)CC1,inactive,–
C[C@@H](C(=O)NCCc1c[nH]c2ccccc12)[C@H]1C[C@]1(C)[C@H](NC(=O)OCc1ccccc1)c1ccccc1,2 µM (active),–
CCCS(=O)(=O)N1CCCC(C(=O)N2CCN(C(=O)OCC)CC2)C1 (centres undefined),inactive,–
COC(=O)[C@@H]1CC[C@H](C)[C@@H](c2ccc(C)cc2)N1C(=O)c1ccc(/C=N\OC[C@@H]2O[C@H](c3ccccc3)C=C[C@@H]2Oc2ccc(OC)cc2)cc1,–,3.42% [at 11.4 µM] (inactive)
COc1cccc(-c2nccc(NCc3cnc(C)cn3)n2)c1,inactive,–
Cn1ncc2c(Nc3cccc(C(=O)O)c3)ncnc21,inactive,–
O=C(NCCCN1CCc2ccccc2C1)Nc1ccc(Cl)cc1,3.55 µM (active),–
CCc1ccc(C(=O)N2CCC(c3nc4ccccc4s3)CC2)cc1,inactive,–
COC(=O)N1CCC2(CC1)CCN(c1cccc(-c3ccccc3)c1)CC2,inactive,–
COCCNc1nc(-c2ccc(C(=O)N(C)C)cc2)nc2ccccc12,inactive,–
